Experimental findings from PubChem BioAssay (NCATS) are described below.

Assay [1] addresses Cellular tumor antigen p53 (Homo sapiens) (UniProt P04637). Briefly: Primary qHTS for small molecule compounds that upregulate eGFP-tagged delta133p53alpha (in N-terminal) cells. (AID 2060322).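 Note: series mostly up to about 56 µM; 0% = DMSO vehicle and 100% = reference activator; nearly all actives have a fitted effect of over 75% in size.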 The conditions noted are these: NCI-H358 eGFP-delta133p53alpha fluorescence, 24 h; activation: stronger effect = higher value. In short, it runs like this:
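NCI-H358 cells pre-induced 24 h with 10 ng/ml doxycycline to express N-terminal eGFP-delta133p53alpha, then dosed 24 h at 37C without doxycycline; fixed, Hoechst-stained, GFP intensity by laser scanning cytometry, normalized to DMSO (0%) and 57.5 uM 5-azacytidine (100%).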
Background: Quantitative high-throughput screening tests each substance at several concentrations.

Assay [2] can be described thus: BET inhibitor-based combinations targeting novel dependencies in MECOM-rearranged (r) AML: SET-2 cell line (AID 2202231).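 For viability: plate controls were DMSO treated cells for no effect and wells without cells for full effect.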 Note: nearly all actives have a fitted effect of over 35% in size. Note: potency is the fitted concentration of half-maximal effect. The conditions noted are these: SET-2 AML cells viability, CellTiter-Glo luminescence, 48 h; viability: stronger effect = lower value, concentration not given here. In short, it runs like this: (§1)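 Here, 11-point titrations of each agent were applied to 500 seeded cells and incubated 48 hr; CellTiter-Glo signal, scaled against DMSO and empty wells, was integrated as AUC, then Z-scored within the individual line.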
(In general: ATP-based viability assays read luminescence as a measure of living cells.)

A short description of assay [3]: BET inhibitor-based combinations targeting novel dependencies in MECOM-rearranged (r) AML: OCI-AML3 cell line (AID 2202232). Note: nearly all actives have a fitted effect of over 35% in size. Note: potency is the fitted concentration of half-maximal effect. The conditions noted are these: Potency: OCI-AML3 viability. An outline of the steps: as §1
Assay [4] can be described thus: BET inhibitor-based combinations targeting novel dependencies in MECOM-rearranged (r) AML: MV-4-11 cell line (AID 2202233). Note: nearly all actives have a fitted effect of over 45% in size. Note: potency is the fitted concentration of half-maximal effect. An outline of the steps:
(§2)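 Normalized to DMSO and empty-well controls, the luminescence data from CellTiter-Glo after 48 hr drug exposure were fitted across 11 concentrations. Reported metrics are area under the dose-response curve and its Z-transformed form.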

Assay [5] can be described thus: BET inhibitor-based combinations targeting novel dependencies in MECOM-rearranged (r) AML: HNT-34 cell line (AID 2202234). Note: nearly all actives have a fitted effect of over 35% in size. Note: potency is the fitted concentration of half-maximal effect. In short, it runs like this:
as §2

Assay [6] can be described thus: BET inhibitor-based combinations targeting novel dependencies in MECOM-rearranged (r) AML: UCSD-AML1 cell line (AID 2202235). Note: nearly all actives have a fitted effect of over 40% in size. Note: potency is the fitted concentration of half-maximal effect. An outline of the steps: as §2
A short description of assay [7]: BET inhibitor-based combinations targeting novel dependencies in MECOM-rearranged (r) AML: AML-191 cell line (AID 2202236; note: nearly all actives have a fitted effect of over 35% in size; note: potency is the fitted concentration of half-maximal effect). An outline of the steps:
as §1

Assay [8] in a line: BET inhibitor-based combinations targeting novel dependencies in MECOM-rearranged (r) AML: AML-194 cell line (AID 2202237; note: nearly all actives have a fitted effect of over 40% in size; note: potency is the fitted concentration of half-maximal effect). An outline of the steps:
as §1

Molecules are shown by their SMILES. Where “and” joins values, the source holds several entries; their conditions need not be identical. Equal entries are not always repeated. Records with an inconclusive call do not appear. A number with no mark means an inactive call. Calls of active or inactive are those of the source. Calls come from the whole dose curve; as a rule, active = well fitted curve in the direction sought with a large enough effect; inconclusive = small, poorly fitted or top-dose-only effect, or another doubt; inactive = no such curve, though single readings can be large; an effect the other way counts as inactive or inconclusive.

Chain of Cellular tumor antigen p53 (Homo sapiens) (P04637 whole entry, looked up): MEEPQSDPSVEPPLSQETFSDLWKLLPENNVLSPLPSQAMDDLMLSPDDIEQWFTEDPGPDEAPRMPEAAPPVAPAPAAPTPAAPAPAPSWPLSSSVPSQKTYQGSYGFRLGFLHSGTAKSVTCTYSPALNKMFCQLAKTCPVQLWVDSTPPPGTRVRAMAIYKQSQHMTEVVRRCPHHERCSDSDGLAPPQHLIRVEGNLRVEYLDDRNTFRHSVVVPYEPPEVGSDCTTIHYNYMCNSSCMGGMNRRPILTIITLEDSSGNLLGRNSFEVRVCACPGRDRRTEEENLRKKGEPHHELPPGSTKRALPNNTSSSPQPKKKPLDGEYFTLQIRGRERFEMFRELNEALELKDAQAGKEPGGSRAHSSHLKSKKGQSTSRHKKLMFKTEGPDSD

As a reminder, the viability is a read-out of living cells in per cent, often relative to untreated cells. As to `Cc1noc(-c2ccc(CSCCC(=O)O)cc2)c1NC(=O)OC(C)c1ccccc1Cl` (stereo not drawn), the activation in assay [1] is -1.99%. Moreover, in assay [2], the viability was 114%. Besides, the Potency result in assay [3], in assay [4], in assay [5], in assay [6], in assay [7] and in assay [8] was “inactive” in each case.

Regarding `COc1ccc2nc3cc(Cl)ccc3c(Nc3cc(CN4CCCC4)c(O)c(CN4CCCC4)c3)c2n1`, the activation in assay [1] is 55.3%. Also, the Potency in assay [2] was 7420 nM (active); in assay [3] it was 7420 nM (active); in assay [4], 4680 nM (active); in assay [5], 11800 nM (active); in assay [6], 8330 nM (active); in assay [7] it was 10500 nM (active). The Potency in assay [8] was 10500 nM (active).

`Cc1nc2cnc3ccc(C#Cc4cccnc4)cc3c2n1-c1ccc(C(C)(C)C#N)cc1`: in assay [1], the activation was 35.7%. Also, the Potency in assay [2] was 1660 nM (active); in assay [3], 2950 nM (active); in assay [4], 742 nM (active); in assay [5] it was 525 nM (active); in assay [6] it was 296 nM (active); in assay [7] it was 590 nM (active). Besides, the Potency in assay [8] was 468 nM (active).

Regarding `COC(=O)Nc1nc2ccc(Sc3ccccc3)cc2[nH]1`, the activation in assay [1] was -17.6% and 21.8%. The Potency in assay [2] was 1180 nM (active); in assay [3], 742 nM (active); in assay [4] it was 934 nM (active); in assay [5], 525 nM (active); in assay [6], 468 nM (active); in assay [7], 468 nM (active). For the same molecule, the Potency in assay [8] is 417 nM (active).

On to `O=C(O)CSCC(=O)NC1CCSC1=O` (stereo not drawn), for which, in assay [1], the activation is -13.1% and -8.37%. Besides, the viability in assay [2] is 95.2%. Besides, the Potency result in assay [3], in assay [4], in assay [5], in assay [6], in assay [7] and in assay [8] was “inactive” in each case.

`CN(C)c1ccc(C(=C2C=CC(=[N+](C)C)C=C2)c2ccc(N(C)C)cc2)cc1`: the activation in assay [1] was -20.9%. The Potency in assay [2] is 1050 nM (active); in assay [3], 1320 nM (active); in assay [4], 662 nM (active); in assay [5], 934 nM (active); in assay [6] it was 1050 nM (active); in assay [7], 1180 nM (active). Further, the Potency in assay [8] was 934 nM (active).
